From PubChem
MARV entry inh = inhibitors of Marburg virus binding or cell entry; actives 1.8% (n = 300,000); Potency, µM (top dose mostly 37.8 µM), most hits filed as inhibitors; Marburg virus pseudotyped entry inhibition, cell reporter; AID 540276; calls by dose curve; tested in HEK293 cells
FMDV antiviral = foot and mouth disease virus antiviral activity | FMDV antiviral cell-based qHTS | Potency, µM (titrated, usually from 57.9 µM), actives largely listed as inhibitors | actives 1.2% (n = 410,000); calls by dose curve; tested in HEK293T cells; also: read-out not given here; nearly all actives have a fitted effect of over 45% in size
VACV mCherry inh = vaccinia inhibition (mCherry reporter). Vaccinia virus mCherry reporter infection, fluorescence. Potency, µM (top dose mostly 36.5 µM), most hits filed as inhibitors. actives 0.63% (n = 310,000); calls by dose curve; tested in A549 cells; also: nearly all actives have a fitted effect of over 35% in size
VACV Venus inh = inhibitors of vaccinia virus (Venus reporter); Vaccinia virus Venus reporter expression, fluorescence; Potency, µM (series often up to 36.5 µM), usual class: inhibitors; actives 0.46% (n = 330,000); AID 720580; calls by dose curve; tested in A549 cells; also: nearly all actives have a fitted effect of over 30% in size
LASV entry inh = blocks Lassa virus binding to or entry into cells; Lassa virus pseudotype entry inhibition, cell reporter; Potency, µM (top dose mostly 37.9 µM), most hits filed as inhibitors; actives 1.2% (n = 300,000); AID 540256; calls by dose curve; tested in HEK293 cells; also: nearly all actives have a fitted effect of over 50% in size
HCV inh = inhibitors of hepatitis C virus infection; Huh7.5.1 HCVcc-Cre infection, luciferase reporter, 44 h; Potency, µM (top dose mostly 41.8 µM), most hits filed as inhibitors; actives 3.4% (n = 340,000); AID 651820; active = well fitted inhibition curve with a large enough effect; inconclusive = small, poorly fitted or top-dose-only effect, or another doubt; inactive = no such curve, though single readings can be large or run the other way
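A cell-based infection assay in which seeded cells (1,000 per well) receive test compound after 4 h, are inoculated with HCVcc-Cre at approximately 0.5 moi, and are incubated 44 h before luminescence detection.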
Large screens that a line does not name were inactive. Shown are actives, neighbours in structure and some others; about 5.3% of the full set was active somewhere.

CC1(C)Cc2c(cnn2-c2ccccc2)C(NC(=O)CCCN2CCCC2=O)C1 (centres undefined)	none
O=[N+]([O-])c1cccc(Cl)c1NCCNc1ncc(C(F)(F)F)cc1Cl	MARV entry inh inconclusive
C=CC[C@H](CC(=O)N(CCO)Cc1ccccc1)C(=O)N[C@H](COC(=O)[C@@H](CC=C)CC(=O)OC(C)(C)C)Cc1c[nH]c2ccccc12	VACV mCherry inh inconclusive, VACV Venus inh 11.2µM, HCV inh inconclusive (no result: MARV entry inh, LASV entry inh)
CC1CCCN(C(=O)c2ccc(S(=O)(=O)N3CCC(c4nc5ccccc5s4)CC3)cc2)C1 (centres undefined)	MARV entry inh inconclusive, LASV entry inh inconclusive, HCV inh 10µM (no result: FMDV antiviral)
O=C(c1ccc(Cn2cc([N+](=O)[O-])cn2)o1)N1N=C(C(F)F)CC1(O)C(F)F (centres undefined)	none (no result: HCV inh)
COc1ccccc1/C=C/CN1CCCC(CO)(Cc2cccc(Cl)c2)C1 (centres undefined)	MARV entry inh 13µM, FMDV antiviral inconclusive, LASV entry inh 14µM, HCV inh inconclusive
CC(C)c1ccc(/C=N/Nc2ccc(C(=O)O)cc2)cc1	MARV entry inh 1.5µM, FMDV antiviral 45µM, LASV entry inh 0.65µM (no result: VACV mCherry inh, VACV Venus inh)
NS(=O)(=O)c1ccc(N/N=C/c2cn(-c3ccccc3)nc2-c2cccs2)cc1	MARV entry inh inconclusive, VACV Venus inh inconclusive, LASV entry inh inconclusive, HCV inh 1.78µM
CC#CCN1C(=O)NC(c2ccccc2)C(C(=O)OCC)=C1c1ccccc1 (centres undefined)	none (no result: FMDV antiviral, VACV mCherry inh, VACV Venus inh, LASV entry inh, HCV inh)
COC(=O)C1=C(C)NC(C)=C(C(=O)O[C@@H]2CCCN(Cc3ccccc3)C2)[C@@H]1c1cccc([N+](=O)[O-])c1	FMDV antiviral inconclusive, HCV inh inconclusive (no result: MARV entry inh, LASV entry inh)
COc1ccc(Br)cc1C(=O)Nc1ccc(NC(=O)c2ccco2)cc1	none (no result: VACV mCherry inh)
OCCN1CCN(C2CCC(c3ccc(F)cc3)c3ccc(F)cc32)CC1 (centres undefined)	MARV entry inh 3.98µM, FMDV antiviral inconclusive, VACV mCherry inh inconclusive, VACV Venus inh inconclusive, LASV entry inh inconclusive, HCV inh 3.98µM
COc1ccc(-c2nc(CS(=O)(=O)CC(=O)NCCc3cc(OC)ccc3OC)c(C)o2)cc1	MARV entry inh inconclusive, HCV inh inconclusive (no result: VACV mCherry inh, VACV Venus inh)
O=C1/C(=C\c2ccc(Cl)cc2)CCC1CNc1ccc(Cl)cc1 (centres undefined)	HCV inh inconclusive
CC(C)C[C@@H]1COc2cccc(N3CCCC3)c2S(=O)(=O)N1	none (no result: MARV entry inh, FMDV antiviral, VACV mCherry inh, VACV Venus inh, HCV inh)
Cc1ccc(C)c(C(=O)OCC(=O)Nc2cccc(S(=O)(=O)N3CCCCC3)c2)c1	FMDV antiviral inconclusive, HCV inh 10µM (no result: MARV entry inh, VACV mCherry inh, VACV Venus inh, LASV entry inh)
O=c1c(-c2ccccc2)nc2cnc(N3CCOCC3)nc2n1Cc1cccs1	none (no result: MARV entry inh, VACV mCherry inh, VACV Venus inh, LASV entry inh, HCV inh)
NS(=O)(=O)c1ccc(N/N=C/c2cn(-c3ccccc3)nc2-c2cccs2)c([N+](=O)[O-])c1	MARV entry inh 10µM, FMDV antiviral inconclusive, LASV entry inh inconclusive, HCV inh 11.2µM
CCc1ccc2nc3c(c(C(=O)O)c2c1)CCC3	LASV entry inh inconclusive (no result: VACV mCherry inh, VACV Venus inh)
O=C(c1ccc2c(c1)OCO2)N(Cc1ccco1)C1(C(=O)NC2CCCCC2)CCCCC1	MARV entry inh inconclusive, LASV entry inh inconclusive, HCV inh 10µM (no result: VACV mCherry inh, VACV Venus inh)
CCCCCCCCNc1ccc(/C=C/c2ccnc3ccccc23)cc1	none (no result: MARV entry inh, FMDV antiviral, LASV entry inh, HCV inh)
Cc1c(C(=O)N2CCN(Cc3ccc4c(c3)OCO4)CC2)sc2ncnc(N3CCN(c4ccccc4F)CC3)c12	FMDV antiviral 28µM, HCV inh inconclusive (no result: MARV entry inh, VACV mCherry inh, VACV Venus inh, LASV entry inh)
COc1ccc(/C=C2/CCC(CN3CCOCC3)C2=O)cc1 (centres undefined)	MARV entry inh inconclusive, FMDV antiviral 17.8µM, LASV entry inh 12.6µM, HCV inh 5.01µM
CCc1ccc2oc(C(=O)Nc3sc4c(c3C(=O)NC)CCCC4)cc(=O)c2c1	none (no result: HCV inh)
O=C(Nc1ccccc1)c1ccc2nc(-c3ccco3)c(-c3ccco3)nc2c1	LASV entry inh inconclusive, HCV inh 8.9µM
CCCC(=O)NC(c1cccc([N+](=O)[O-])c1)c1ccc2cccnc2c1O (centres undefined)	VACV mCherry inh 3.98µM, VACV Venus inh inconclusive (no result: MARV entry inh, LASV entry inh, HCV inh)
CC(=O)N1CCN(c2cc(-c3ccccc3)nc3cc(-c4cccc(Cl)c4)nn23)CC1	FMDV antiviral 18µM, VACV mCherry inh inconclusive, VACV Venus inh inconclusive (no result: MARV entry inh, LASV entry inh, HCV inh)
CCOC(=O)C1=C(N)Oc2cc(O)ccc2C1c1cccc([N+](=O)[O-])c1 (centres undefined)	MARV entry inh inconclusive, FMDV antiviral 20µM, LASV entry inh inconclusive, HCV inh inconclusive
C=CCn1c(C(C)NC(=O)CCC)nc2ccccc21 (centres undefined)	HCV inh 11µM (no result: FMDV antiviral)
CCC(=O)N1CCc2cc(S(=O)(=O)N3CCN(c4ccccc4F)CC3)ccc21	none (no result: HCV inh)
COc1ccc(/C=N/Nc2ccc(C(=O)O)cc2)cc1Br	MARV entry inh 3.2µM, FMDV antiviral 22µM, LASV entry inh inconclusive
NS(=O)(=O)c1ccc(CCNC(=O)c2ccc(Cl)c(S(=O)(=O)N3CCCCC3)c2)cc1	MARV entry inh inconclusive, FMDV antiviral 45µM, LASV entry inh inconclusive
COc1cc(OC)c(NS(=O)(=O)c2cc(C(=O)OC(C)C(=O)NC3CC3)c(Cl)cc2Cl)cc1Cl (centres undefined)	MARV entry inh inconclusive, HCV inh 11µM
COc1cc(NS(=O)(=O)c2cc3c(cc2C)n(C)c(=O)c(=O)n3C)cc(OC)c1	LASV entry inh inconclusive (no result: MARV entry inh, HCV inh)
CCCC1=Nc2cc(C(=O)N3CCN(c4ccccn4)CC3)ccc2Sc2ccc(C)cc21	MARV entry inh inconclusive, HCV inh 11µM
CN(C)CCN=Cc1c(O)n(C2CCCCCC2)c(=O)[nH]c1=O	none (no result: VACV mCherry inh)
O=C(C#Cc1ccccc1)c1cccc([N+](=O)[O-])c1	MARV entry inh 13µM, FMDV antiviral 25µM, LASV entry inh inconclusive, HCV inh inconclusive
Cc1ccc(CSCCNC(=O)c2ccc(Cl)c(S(=O)(=O)N3CCOCC3)c2)cc1	FMDV antiviral inconclusive, LASV entry inh inconclusive, HCV inh 22µM (no result: VACV mCherry inh, VACV Venus inh)
CCN1CCc2c(sc(NC(=O)c3cc4ccccc4cc3OC)c2C(N)=O)C1	MARV entry inh 11µM, VACV mCherry inh 14µM, VACV Venus inh inconclusive, HCV inh 8.9µM
Cc1ccc(C(=O)NCC(=O)NCCSc2ccc(Br)cc2)cc1	none
CCN1C=CC(=C2C(=O)c3ccccc3C2=O)C=C1	MARV entry inh 1.83µM, FMDV antiviral 4.47µM, LASV entry inh 0.651µM (no result: VACV mCherry inh, VACV Venus inh)
O=C(NCC1Cc2cc(-c3cnc4ccccc4c3)cc(F)c2O1)c1cnsn1 (centres undefined)	VACV mCherry inh inconclusive, VACV Venus inh inconclusive (no result: MARV entry inh, LASV entry inh, HCV inh)
CN(C)CCC(C(=O)c1ccccc1)c1ccccn1 (centres undefined)	MARV entry inh inconclusive, LASV entry inh inconclusive
C[n+]1ccn(CC(=O)c2cccs2)c1	LASV entry inh inconclusive
CCOC(=O)C1(Cc2ccccc2C(F)(F)F)CCN(C2CCSC2)CC1 (centres undefined)	none
CN1c2c(nc(N)[nH]c2=O)NCC1CNc1ccc(C(=O)NC(CCC(=O)O)C(=O)O)cc1 (centres undefined)	none (no result: MARV entry inh, FMDV antiviral, LASV entry inh, HCV inh)
CN(C)S(=O)(=O)c1ccc(C(=O)NCCSc2ccc(Br)cc2)cc1	VACV mCherry inh inconclusive, VACV Venus inh inconclusive, LASV entry inh inconclusive, HCV inh 22µM
COC(=O)C1=C(C)N(Cc2ccccc2)C(=NCC(C)C)NC1c1cccc(F)c1 (centres undefined)	LASV entry inh inconclusive (no result: FMDV antiviral, VACV mCherry inh, VACV Venus inh, HCV inh)
